Out of some 5,500 compounds screened, about 2,000 (36%) were called active. Another 18% or so got no clear call; they are omitted. No stated cut-off is given here; in the data, active means normalized growth mostly below about 0.91 (no sharp cut-off); inconclusive means no clear call, values can overlap the other calls; inactive means mostly above about 0.92. The list shows a part of the results.
Experiment: chemical genetic growth profiling, strain panel (AID 1159580);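 further: tested at 20 µM; growth read once vehicle control cultures reached saturation at 30 °C; 1 = growth at the plate median or of vehicle wells; lower values mean less growth of the strain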
Conditions: growth OD
[1] = S. cerevisiae deletion strains, locus YBR021W, strain FUR4, hits give low values
[2] = S. cerevisiae deletion strains, locus YBR229C, strain ROT2, hits give low values
[3] = S. cerevisiae deletion strains, locus YCL029C, strain bik1, hits give low values
[4] = S. cerevisiae deletion strains, locus YDL035C, strain GPR1, hits give low values
[5] = S. cerevisiae deletion strains, locus YDL074C, strain BRE1, hits give low values
[6] = S. cerevisiae deletion strains, locus YDL101C, strain DUN1, hits give low values
[7] = S. cerevisiae deletion strains, locus YDL134C, strain PPH21, hits give low values
[8] = S. cerevisiae deletion strains, locus YDL185W, strain tfp1, hits give low values
[9] = S. cerevisiae deletion strains, locus YDL192W, strain arf1, hits give low values
[10] = S. cerevisiae deletion strains, locus YDR101C, strain arx1, hits give low values
[11] = S. cerevisiae deletion strains, locus YDR162C, strain NBP2, hits give low values
[12] = S. cerevisiae deletion strains, locus YDR318W, strain mcm21, hits give low values
[13] = S. cerevisiae deletion strains, locus YDR388W, hits give low values
[14] = S. cerevisiae deletion strains, locus YDR502C, strain sam2, hits give low values
[15] = S. cerevisiae deletion strains, locus YEL061C, strain CIN8, hits give low values
[16] = S. cerevisiae deletion strains, locus YER110C, hits give low values
[17] = S. cerevisiae deletion strains, locus YER155C, strain BEM2, hits give low values
[18] = S. cerevisiae deletion strains, locus YER167W, strain BCK2, hits give low values
[19] = S. cerevisiae deletion strains, locus YGL078C, strain dbp3, hits give low values
[20] = S. cerevisiae deletion strains, locus YGL086W, strain mad1, hits give low values
[21] = S. cerevisiae deletion strains, locus YGL248W, strain PDE1, hits give low values
[22] = S. cerevisiae deletion strains, locus YGR078C, strain PAC10, hits give low values
[23] = S. cerevisiae deletion strains, locus YGR135W, strain pre9, hits give low values
[24] = S. cerevisiae deletion strains, locus YGR252W, strain gcn5, hits give low values
[25] = S. cerevisiae deletion strains, locus YHR030C, strain SLT2, hits give low values
[26] = S. cerevisiae deletion strains, locus YHR079C, strain IRE1 (second series), hits give low values
[27] = S. cerevisiae deletion strains, locus YHR094C, strain hxt1, hits give low values
[28] = S. cerevisiae deletion strains, locus YHR129C, strain ARP1, hits give low values
[29] = S. cerevisiae deletion strains, locus YHR200W, strain rpn10, hits give low values
[30] = S. cerevisiae deletion strains, locus YIL066C, strain RNR3, hits give low values
[31] = S. cerevisiae deletion strains, locus YIL073C, strain SPO22, hits give low values
[32] = S. cerevisiae deletion strains, locus YIL125W, strain kgd1, hits give low values
[33] = S. cerevisiae deletion strains, locus YIR030C, strain dcg1, hits give low values
[34] = S. cerevisiae deletion strains, locus YJL095W, strain BCK1, hits give low values
[35] = S. cerevisiae deletion strains, locus YJL134W, strain LCB3, hits give low values
[36] = S. cerevisiae deletion strains, locus YJL168C, strain set2, hits give low values
[37] = S. cerevisiae deletion strains, locus YJL187C, strain SWE1 (second series), hits give low values
[38] = S. cerevisiae deletion strains, locus YKL009W, strain mrt4, hits give low values
[39] = S. cerevisiae deletion strains, locus YKL068W, hits give low values
[40] = S. cerevisiae deletion strains, locus YKL085W, strain MDH1 (second series), hits give low values
[41] = S. cerevisiae deletion strains, locus YKL085W, strain MDH1, hits give low values
[42] = S. cerevisiae deletion strains, locus YKL190W, strain CNB1, hits give low values
[43] = S. cerevisiae deletion strains, locus YKR001C, strain vps1, hits give low values
[44] = S. cerevisiae deletion strains, locus YLR039C, strain RIC1, hits give low values
[45] = S. cerevisiae deletion strains, locus YLR058C, strain SHM2, hits give low values
[46] = S. cerevisiae deletion strains, locus YLR102C, strain apc9, hits give low values
[47] = S. cerevisiae deletion strains, locus YLR268W, strain sec22, hits give low values
[48] = S. cerevisiae deletion strains, locus YLR342W, strain FKS1 (second series), hits give low values
[49] = S. cerevisiae deletion strains, locus YLR371W, strain rom2, hits give low values
[50] = S. cerevisiae deletion strains, locus YLR418C, strain cdc73, hits give low values
[51] = S. cerevisiae deletion strains, locus YML016C, strain PPZ1, hits give low values
[52] = S. cerevisiae deletion strains, locus YML032C, strain rad52, hits give low values
[53] = S. cerevisiae deletion strains, locus YML124C, strain tub3, hits give low values
[54] = S. cerevisiae deletion strains, locus YMR078C, strain ctf18, hits give low values
[55] = S. cerevisiae deletion strains, locus YMR223W, strain ubp8, hits give low values
[56] = S. cerevisiae deletion strains, locus YMR263W, strain SAP30, hits give low values
[57] = S. cerevisiae deletion strains, locus YMR307W, strain GAS1, hits give low values
[58] = S. cerevisiae deletion strains, locus YNL067W, strain RPL9B, hits give low values
[59] = S. cerevisiae deletion strains, locus YNL233W, strain BNI4, hits give low values
[60] = S. cerevisiae deletion strains, locus YNL250W, strain rad50, hits give low values
[61] = S. cerevisiae deletion strains, locus YNL271C, strain bni1, hits give low values
[62] = S. cerevisiae deletion strains, locus YNL298W, strain CLA4, hits give low values
[63] = S. cerevisiae deletion strains, locus YNL307C, strain MCK1, hits give low values
[64] = S. cerevisiae deletion strains, locus YNR052C, strain pop2, hits give low values
[65] = S. cerevisiae deletion strains, locus YOL006C, strain TOP1, hits give low values
[66] = S. cerevisiae deletion strains, locus YOL012C, strain htz1
[67] = S. cerevisiae deletion strains, locus YOL147C, strain pex11, hits give low values
[68] = S. cerevisiae deletion strains, locus YOR061W, strain CKA2, hits give low values
[69] = S. cerevisiae deletion strains, locus YOR069W, strain VPS5, hits give low values
[70] = S. cerevisiae deletion strains, locus YOR136W, strain idh2, hits give low values
[71] = S. cerevisiae deletion strains, locus YOR144C, strain elg1, hits give low values
[72] = S. cerevisiae deletion strains, locus YOR184W, strain ser1, hits give low values
[73] = S. cerevisiae deletion strains, locus YOR316C, strain cot1, hits give low values
[74] = S. cerevisiae deletion strains, locus YPL241C, strain CIN2, hits give low values
[75] = S. cerevisiae deletion strains, locus YPR119W, strain clb2, hits give low values
[76] = S. cerevisiae deletion strains, locus YPR141C, strain kar3, hits give low values
[77] = S. cerevisiae deletion strains, locus YPR163C, strain tif3, hits give low values
[78] = S. cerevisiae deletion strains, locus YPR167C, strain met16, hits give low values
[79] = S. cerevisiae deletion strains, strain wtn01, hits give low values
[80] = S. cerevisiae strains, strain wild type, hits give low values

Measured: normalized growth

COc1c(C2COc3cc4c(cc3C2=O)CC(O)C(C)(C)O4)ccc2c1CCC(C)(C)O2 (configuration not stated)
inactive: [1] 0.992 | [2] 1.01 | [3] 1.01 | [4] 1.02 | [5] 1.05 | [6] 1.02 | [7] 1.05 | [8] 1.05 | [9] 1.01 | [10] 0.982 | [11] 1.02 | [12] 1.01 | [13] 1.03 | [14] 1.04 | [15] 1.01 | [16] 1.02 | [17] 1.02 | [18] 1.01 | [19] 1.02 | [20] 1.01 | [21] 1.06 | [22] 1.02 | [23] 1.07 | [24] 1.04 | [25] 1.01 | [26] 1.02 | [27] 1 | [28] 1.02 | [29] 1.03 | [30] 1.04 | [31] 1.08 | [32] 1.01 | [33] 1.03 | [34] 1.05 | [35] 0.995 | [36] 1.03 | [37] 1.04 | S. cerevisiae deletion strains, locus YJR043C, strain POL32, hits give low values 1.01 | [38] 1.01 | [39] 1.01 | [40] 1.01 | [41] 1.01 | [42] 1.01 | [43] 1.04 | [44] 1.11 | [45] 1.02 | [46] 1.01 | [47] 0.997 | [48] 1.04 | [49] 1.03 | [50] 1.08 | [51] 1 | [52] 1.01 | [53] 1 | [54] 1.02 | [55] 1.02 | [56] 1 | [57] 1.13 | [58] 1.01 | S. cerevisiae deletion strains, locus YNL153C, strain GIM3, hits give low values 1.06 | [59] 1.04 | [60] 1.05 | [61] 1.01 | [62] 1.02 | [63] 1.01 | [64] 1.03 | [65] 1.06 | [66] 0.808 | [67] 1 | [68] 1.01 | [69] 1.01 | [70] 1.02 | [71] 1.01 | [72] 0.971 | [73] 1.01 | [74] 0.99 | [75] 1.02 | [76] 1.01 | [77] 1.03 | [78] 1.04 | [79] 1 | [80] 1.03

COc1c(C(=O)O)ccc2c1CCC(C)(C)O2
inactive: [1] 1.03 | [2] 1.02 | [3] 1.01 | [4] 1.09 | [5] 1.13 | [6] 1.02 | [7] 1.07 | [8] 0.976 | [9] 1.03 | [10] 0.999 | S. cerevisiae deletion strains, locus YDR150W, strain NUM1, hits give low values 1.04 | [11] 1.05 | [12] 0.987 | [13] 0.987 | [14] 0.981 | [15] 1.03 | [16] 0.997 | [17] 0.984 | [18] 1.01 | [19] 0.964 | [20] 1 | [21] 1.06 | [22] 1.06 | [23] 0.994 | [24] 1.06 | [25] 1.02 | [26] 0.982 | [27] 0.987 | [28] 1.02 | [29] 1 | [30] 1.04 | [31] 1.12 | [32] 0.957 | [33] 0.982 | [34] 1.1 | [35] 1.01 | [36] 0.988 | [37] 1.03 | [38] 0.995 | [40] 0.955 | [41] 0.955 | [42] 1.02 | [43] 1.04 | [44] 1.19 | [45] 1.04 | [46] 0.986 | S. cerevisiae deletion strains, locus YLR262C, strain YPT6, hits give low values 1.22 | [47] 0.989 | S. cerevisiae deletion strains, locus YLR330W, strain CHS5, hits give low values 1.03 | [48] 1.07 | [49] 1.01 | [50] 1.07 | [51] 1.02 | [52] 0.991 | [53] 0.975 | [54] 0.983 | [55] 1 | [56] 1.01 | [57] 1.03 | [58] 0.992 | [59] 1.08 | [60] 0.956 | [61] 0.995 | [62] 0.993 | [63] 0.989 | S. cerevisiae deletion strains, locus YNL322C, strain KRE1, hits give low values 1.02 | [64] 0.981 | [65] 1.43 | [66] 0.918 | [67] 0.98 | [68] 1.02 | [69] 1.01 | [70] 0.993 | [71] 0.981 | [72] 1.04 | [73] 0.977 | [74] 1.02 | [75] 0.983 | [76] 0.942 | [77] 0.986 | [78] 0.98 | [79] 1.01 | [80] 1.06
active: S. cerevisiae deletion strains, locus YGR229C, strain SMI1, hits give low values 1.2 [resistant] | [39] 0.922
